D1 potentiator – Potentiators of Human D1 Dopamine Receptor: qHTS. HEK293 TREx D1 cells, calcium flux, dopamine EC20 potentiation. potentiation, % at 10 µM. 360,000 tested, 0.036% active. AID 504651, 2011; in the data active = potentiation above about 30%; note: 0% is about no effect
D1 antagonist – Antagonist of Human D 1 Dopamine Receptor: qHTS | HEK293 TREx D1 cells, calcium flux, dopamine EC80; active compounds read low | activity change, negative = inhibition, % at 10 µM | 360,000 tested, 3.2% active; in the data active = activity change below about -30%; note: % is set by controls: 0 for no effect and ±100 for the full control effect
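Using tetracycline-induced force-coupled D1 Hek293 cells and a calcium dye, signals were followed for 180 s after compound, then for 180 s after EC80 dopamine, to detect inhibitors.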
D1 agonist – Allosteric Agonists of the Human D1 Dopamine Receptor: qHTS; activation, % at 2 µM; 360,000 tested, 1% active; HEK293 T-REx D1 cells, calcium flux, agonist mode; D(1A) dopamine receptor (Homo sapiens), P21728; note: 0% is about no effect
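Agonism was scored from calcium flux recorded over 180 s (1 read/s) after pintool compound addition, following a 10-cycle baseline. Cells were inducible force-coupled HEK293 TREx D1, plated overnight at 30 C and loaded with no-wash calcium dye.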
TRHR enhancer – qHTS for Small Molecule Agonists and Allosteric Enhancers of Human TRH Receptor: Primary Screen for Enhancers | TRHR cells, fluo-8 calcium fluorescence, EC20 TRH enhancement | enhancement, % at 2 µM | 360,000 tested, 0.66% active; in the data active = enhancement above about 30%; note: 0% is about no effect
Target sequence (P34981 whole entry, looked up): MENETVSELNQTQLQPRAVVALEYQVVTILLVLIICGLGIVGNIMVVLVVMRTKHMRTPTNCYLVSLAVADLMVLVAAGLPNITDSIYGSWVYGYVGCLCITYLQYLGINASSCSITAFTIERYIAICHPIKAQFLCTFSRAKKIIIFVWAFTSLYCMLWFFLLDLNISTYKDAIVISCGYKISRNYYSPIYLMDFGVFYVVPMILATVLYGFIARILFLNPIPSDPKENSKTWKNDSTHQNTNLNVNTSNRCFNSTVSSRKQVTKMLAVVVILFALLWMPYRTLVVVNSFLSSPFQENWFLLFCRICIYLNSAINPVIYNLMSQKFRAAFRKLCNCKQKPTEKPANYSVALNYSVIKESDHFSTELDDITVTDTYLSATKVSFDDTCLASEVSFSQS
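TRHR-expressing cells loaded with fluo-8 calcium dye were read kinetically (ex 480/em 530) during compound addition, then stimulated with an EC20 of TRH (10 nM final). Enhancement of the Gq-mediated intracellular calcium response was scored.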
TRHR ag – qHTS for Small Molecule Agonists and Allosteric Enhancers of Human TRH Receptor: Primary Screen for Agonists; TRHR cells, calcium flux fluo-8, FDSS agonist mode; 360,000 tested, 0.18% active; activation, % at 2 µM; note: 0% is about no effect
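TRHR-expressing cells, plated overnight in medium with 10% serum, were loaded with fluo-8 calcium dye at room temperature. After a 10 s baseline, library compound was pin-added and calcium release was recorded kinetically (ex 480/em 530) as agonist response.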
* marks the source's active call; other numbers are inactive results; . = no result shown; ! = a repeat was not active. Only some compounds are listed: those with a hit (about 4.6% of all), similar ones and a draw of the others. Cut-off read from the data, not from the text of the source, unless noted: active = activation above about 30%; inactive = the rest.

SMILES | D1 potentiator | D1 antagonist | D1 agonist | TRHR enhancer | TRHR ag
O=C(N/N=C/c1cccc(Oc2ccccc2)c1)c1cccc(O)c1 | 5.2 | -13.4 | 0.1 | -7.1 | -0.5
O=C(Nc1ccc2c(c1)OCO2)C1CC(=O)N(CCc2ccccc2)C1 (stereo not given) | -6.3 | -37.6* | -1.5 | 2.8 | -0.4
CCN(CC(=O)Nc1c(F)cccc1F)C(=O)CNC(=O)c1ccc2c(c1)OCO2 | -4.0 | -32.5* | 4.3 | 8.1 | 0.4
CCOC(=O)c1c(C)[nH]c(C(=O)CN(C)CC(=O)Nc2ccccc2Cl)c1C | -10.8 | -41.0* | 4.8 | -3.5 | -0.2
CCN(CC)CCN(C(=O)c1ccco1)c1nc2c(C)c(C)ccc2s1 | -3.0 | 4.1 | 18.7 | 37.7* | -0.6
CC1C/C(=C/c2ccncc2)C(=O)/C(=C/c2ccncc2)C1 (stereo not given) | -3.2 | -31.5* | 5.9 | -2.1 | 2.0
CCOC(=O)c1cc(S(=O)(=O)NCC2CCN(Cc3cccc(C)c3)CC2)cn1C | -3.1 | 1.3 | 10.0 | -4.4 | 1.2
COc1ccc(Cc2nc3ccc(C(=O)N(C)Cc4cc(C)[nH]n4)cc3o2)cc1OC | -2.0 | -2.6 | 0.9 | 2.3 | 0.2
COc1ccc(C(=O)Nc2ccccc2N2CCOCC2)cc1[N+](=O)[O-] | 0.4 | -32.1* | 0.9 | -0.2 | 0.1
Cc1cc(C(=O)NCCc2ccccc2)ccc1[N+](=O)[O-] | -5.9 | -17.1 | 1.7 | 9.0 | -0.6
Cn1c(SCC(=O)NC2CCCCC2)nnc1-c1cc2cc(Cl)ccc2o1 | 12.5 | 0.3 | 1.3 | 4.6 | 1.0
CCOC(=O)c1cc(C#N)c(SC)nc1-c1ccccc1 | -3.4 | -44.0* | 9.2 | -2.2 | -0.3
Fc1ccc(-[n+]2nc(Nc3ccccc3)sc2-c2c(Cl)cccc2Cl)cc1 | -5.2 | -26.8 | 49.3* | -8.7 | 3.1
CCc1ccc(CNC(=O)c2cc3n(n2)CCCN(Cc2ccccc2)C3=O)cc1 | -2.9 | -46.6* | 66.4* | 1.6 | -0.2
COC(=O)c1scc(S(=O)(=O)c2ccccc2)c1N | 1.4 | 4.6 | 4.7 | 6.4 | -0.1
FC(F)(F)c1nc(NCc2ccccc2)c2nnn(Cc3ccccc3)c2n1 | -12.8 | -10.6 | 3.8 | -1.4 | 2.6
S=C(NCc1ccc(Cl)cc1)Nc1ccccc1 | -9.8 | 2.2 | 22.4 | 0.4 | -0.2
COc1ccc([N+](=O)[O-])cc1COc1ccc2c(-c3ccccc3)cc(=O)oc2c1 | -13.6 | -32.9* | 4.6 | -4.0 | 1.3
O=C(Nc1ccc2ccccc2c1)c1ccc(Cl)cc1Cl | -1.4 | 9.1 | 1.8 | -6.9 | 0.9
CCOc1ccc(CCNC(=O)CCN2N=C(c3ccc(OC)cc3)CCC2=O)cc1OCC | -7.2 | -17.8 | -0.6 | -3.2 | -1.3
CCOC(=O)CSc1nc2sc3c(c2c(=O)n1-c1ccc(OCC)cc1)CCN(C)C3 | -8.3 | 6.0 | 30.1* | 2.9 | 8.6
Cc1ccc(-c2nnc(Nc3ccc(O)cc3)c3ccccc23)cc1S(=O)(=O)NC(C)(C)CO | -2.7 | -44.1* | -0.8 | 18.5 | -0.7
O=[N+]([O-])c1ccc(N2CCSCC2)cc1 | -4.6 | -37.9* | 2.0 | -4.7 | -1.0
O=C(c1n[nH]c2ccccc12)N1CCOCC1 | -8.3 | . | -0.7 | -24.3 | 0.2
COC(=O)/C=C1\SC(=Nc2ccc(Cl)c(Cl)c2)NC1=O | -0.5 | 10.0 | 2.4 | 0.7 | 0.1
SMILES | D1 potentiator | D1 antagonist | D1 agonist | TRHR enhancer | TRHR ag
CC(C)NC(=O)c1cc2c(Cl)nc3ccccc3c2s1 | -4.2 | 3.3 | -0.5 | 6.9 | 0.4
Cc1ccc(C(=O)Cn2cnc3ccccc3c2=O)cc1C | -2.8 | -16.9 | 43.3* | 7.3 | -0.3
CC(=O)c1cc(C(=O)N2CCCC(C(=O)c3ccc(Cl)cc3)C2)cs1 (stereo not given) | 1.9 | -33.2* | 5.2 | -2.6 | 0.3
O=C(CN1C(=O)COc2ccc(S(=O)(=O)N3CCCC3)cc21)N1CCN(c2cccc(C(F)(F)F)c2)CC1 | 1.1 | 2.6 | 0.6 | -2.0 | 0.0
CCn1ccc2cc(S(=O)(=O)N3CCCN(C(=O)Nc4ccc(C)c(F)c4)CC3)ccc21 | -3.4 | -30.6* | 2.4 | -8.5 | -0.4
Cc1ccc2c(c1)-c1c(c(C(=O)NCCc3ccccc3)nn1C)CS2 | -0.3 | -3.7 | 7.4 | 4.0 | -1.4
O=C(N/N=C/c1cccs1)c1ccc(NC(=O)c2ccccc2Cl)cc1 | -17.8 | -53.1* | 2.5 | 3.0 | -0.2
Cc1cccc(-n2ncc3c(NCCN4CCOCC4)ncnc32)c1 | -3.2 | -2.7 | 0.9 | 18.9 | 0.5
CCOC(=O)c1ccc(NC(=O)c2c(NCc3sccc3C)sc3c2CCCCC3)cc1 | -3.2 | 3.8 | 1.1 | -4.9 | 0.5
CC(=O)c1cccc(NC(=O)c2cc(C(C)C)on2)c1 | 0.5 | -36.1* | 3.4 | 1.9 | 0.1
Cc1ccc(C)c(N2CCN(C(=O)c3cc(S(=O)(=O)N4CCCCC4)cn3C)CC2)c1 | -1.2 | -18.1 | 3.5 | -2.4 | -0.6
Cc1ccccc1OCC(=O)NNC(=O)Cc1ccc(S(=O)(=O)N2CCOCC2)s1 | -4.8 | -38.3* | -1.0 | -0.7 | 0.1
Cc1ccn2c(Nc3ccc4c(c3)OCCO4)c(-c3ccc(C)o3)nc2c1 | 2.7 | -3.9 | -2.7 | -5.4 | 0.0
CCn1c(SCC(=O)c2[nH]c(C)c(C(C)=O)c2C)nnc1-c1ccccc1 | -5.1 | -34.9* | 8.6 | -2.7 | 0.0
Cc1ccc(C(=O)C[n+]2cccc(C(N)=O)c2)cc1 | -10.9 | 13.1 | 2.2 | -2.3 | 0.3
Cc1ccc(-n2nc3c(c2NC(=O)c2ccccc2Br)CS(=O)C3)cc1 (stereo not given) | -4.3 | -42.6* | 1.6 | 2.6 | 0.1
O=C1N/C(=N\N=C\c2cccs2)SC1Cc1ccc(Cl)c(Cl)c1 (stereo not given) | -5.2 | -43.5* | 0.6 | -2.7 | 0.5
Cc1ccc(C)c(Cn2cnc3c(cnn3C(C)(C)C)c2=O)c1 | -5.5 | 6.1 | 40.8* | -3.5 | -0.1
CCOCCNC(=O)c1ccccc1C(=O)NCCOCC | -2.8 | -7.8 | 1.2 | -3.4 | 0.0
COc1ccc(-c2nc3ccccc3n3c(-c4cccc(C)c4)c4c(=O)n(C)c(=O)n(C)c4c23)cc1OC | -5.4 | -1.1 | -0.9 | -0.1 | 0.0
O=C(Cn1c(=O)c2cccn2c2ccccc21)NCc1ccccc1F | -3.3 | -20.5 | 6.4 | 11.9 | -0.6
Cc1ccc(NC(=O)c2ccc(F)c(S(=O)(=O)N3CCc4ccccc4C3)c2)cc1F | -1.2 | 3.1 | 3.7 | 1.7 | 0.7
CCCS(=O)(=O)c1nc(S(=O)(=O)c2ccc(C)cc2)c(NCCCOC(C)C)s1 | -1.6 | -40.7* | 36.5* | 5.7 | -0.8
CCc1ccc(Nc2n[n+](-c3ccccc3)c(-c3c(Cl)cccc3Cl)s2)cc1 | -6.8 | -69.1* | 92.5* | -9.2 | -0.1
